Source: PubChem (The Scripps Research Institute Molecular Screening Center)
This is a sample that favours compounds with a hit; in the whole collection about 3.4% have one here.
TEAD-YAP block = TEAD-YAP interaction inhibition, primary screen, TEAD-YAP interaction inhibitor project, luminescence, HEK-TIYL cells; 640,000 compounds, 1.4% hits; inhibition, % at 9.12 µM; TEAD-Gal4/YAP UAS-luciferase luminescence; in the data active = inhibition above about 32%
FBW7 activator = FBW7 E3 ligase activators, primary screen, biochemical, AlphaScreen, human; F-box/WD repeat-containing protein 7 (Homo sapiens), Q969H0; AlphaScreen FBW7–phospho-cyclin E peptide binding, activator screen; normalized activity (activation), % at 26.1 µM; 650,000 compounds, 0.13% hits; in the data active = normalized activity above about 1.9%;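 note: purified mutant Fbw7 with reduced substrate affinity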
MITF inh = MITF inhibitors, primary screen, biochemical, AlphaScreen, human. Microphthalmia-associated transcription factor (Homo sapiens), O75030. AlphaScreen MITF homodimerization, bead proximity signal. inhibition, % at 2.6 µM. 650,000 compounds, 0.91% hits. AID 1259374, 2018; in the data active = inhibition above about 50%
Target sequence (O75030 whole entry, looked up): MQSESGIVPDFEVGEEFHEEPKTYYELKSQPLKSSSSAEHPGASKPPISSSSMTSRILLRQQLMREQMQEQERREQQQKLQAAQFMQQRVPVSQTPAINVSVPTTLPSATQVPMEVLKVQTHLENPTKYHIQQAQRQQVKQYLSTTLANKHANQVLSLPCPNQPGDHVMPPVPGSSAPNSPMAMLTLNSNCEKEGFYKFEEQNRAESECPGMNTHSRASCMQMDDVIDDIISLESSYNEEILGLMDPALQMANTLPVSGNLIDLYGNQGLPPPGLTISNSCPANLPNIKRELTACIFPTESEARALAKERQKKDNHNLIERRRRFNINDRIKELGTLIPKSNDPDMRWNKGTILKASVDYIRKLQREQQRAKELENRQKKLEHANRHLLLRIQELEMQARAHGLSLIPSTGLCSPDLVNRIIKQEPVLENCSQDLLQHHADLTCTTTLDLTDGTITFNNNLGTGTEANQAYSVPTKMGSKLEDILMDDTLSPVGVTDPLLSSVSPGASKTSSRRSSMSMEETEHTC
GPR151 ag = activators of human GPR151, primary screen, cell-based, PathHunter beta-arrestin, luminescence; G-protein coupled receptor 151 (Homo sapiens), Q8TDV0; PathHunter beta-arrestin GPR151 cells; activation, % at 11.2 µM; 650,000 compounds, 1% hits; AID 1508602, 2020; in the data active = activation above about 4.9%
A number is an active result.

What do the screens show for `COc1ccc(-c2nnc3n2N=C(c2cccc(OC)c2)CS3)cc1`?
TEAD-YAP block: inactive; FBW7 activator: inactive; MITF inh: inactive; GPR151 ag: inactive

What do the screens show for `Cc1ccc2nc(-c3ccc4ccccc4c3)cn2c1`?
TEAD-YAP block: 94; FBW7 activator: inactive; MITF inh: inactive; GPR151 ag: inactive

Results for COc1ccc(/C=C/c2nc3ccccc3c(=O)[nH]2)cc1O ?
TEAD-YAP block: 44; FBW7 activator: inactive; MITF inh: inactive; GPR151 ag: inactive

Results for O=C(NC1CC1)c1ccc(-c2nc(NCCCN3CCCC3=O)c3ncn(-c4ccccc4)c3n2)cc1 ?
TEAD-YAP block: 64; FBW7 activator: inactive; MITF inh: inactive; GPR151 ag: inactive

How did CNC(=O)c1ccccc1Nc1cc(Nc2ccc(C(=O)N(C)C)cc2OC)ncc1C(F)(F)F do in these assays?
TEAD-YAP block: 57; FBW7 activator: inactive; MITF inh: inactive; GPR151 ag: inactive

What do the screens show for `CN(c1ncccc1CNc1cc(Nc2ccc3c(c2)CC(=O)N3)ncc1C(F)(F)F)S(C)(=O)=O`?
TEAD-YAP block: 35.5; FBW7 activator: inactive; MITF inh: inactive; GPR151 ag: inactive

What do the screens show for `c1ccc(-n2cnc3c(NCc4nc5ccccc5[nH]4)nc(N4CCN(Cc5ccc6c(c5)OCO6)CC4)nc32)cc1`?
TEAD-YAP block: 71; FBW7 activator: inactive; MITF inh: inactive; GPR151 ag: inactive

How did O=C(Nc1ccc(Cl)cc1)C1CCCN1S(=O)(=O)c1cccs1 (centres undefined) do in these assays?
TEAD-YAP block: inactive; FBW7 activator: inactive; MITF inh: inactive; GPR151 ag: inactive

How did COc1cc(OC)c2c(C)cc(N3CCC(C)CC3)nc2c1 do in these assays?
TEAD-YAP block: inactive; FBW7 activator: inactive; MITF inh: inactive; GPR151 ag: inactive

Results for Cc1cnc(Nc2nccc3ccccc23)nc1Nc1ccc2c(c1)OCO2 ?
TEAD-YAP block: inactive; FBW7 activator: inactive; MITF inh: inactive; GPR151 ag: inactive

Results for CCCCc1ccc(NC(=O)c2ccccc2)cc1 ?
TEAD-YAP block: inactive; FBW7 activator: inactive; MITF inh: inactive; GPR151 ag: inactive

How did NC(=O)c1cc([N+](=O)[O-])ccc1N1CCOCC1 do in these assays?
TEAD-YAP block: inactive; FBW7 activator: inactive; MITF inh: inactive; GPR151 ag: inactive

Results for COc1cc([N+](=O)[O-])ccc1NC(=O)/C(=C/c1ccc2c(c1)OCO2)NC(=O)c1ccc(Br)cc1 ?
TEAD-YAP block: inactive; FBW7 activator: inactive; MITF inh: inactive; GPR151 ag: inactive

How did CCOC(=O)CCCSc1nc(N)c2c3c(sc2n1)CCCC3 do in these assays?
TEAD-YAP block: 88; FBW7 activator: inactive; MITF inh: inactive; GPR151 ag: inactive

What do the screens show for `Cc1ccc(-n2c(=S)sc3c(=O)n(-c4ccccc4)c(SCc4cccnc4)nc32)c(C)c1`?
TEAD-YAP block: inactive; FBW7 activator: inactive; MITF inh: inactive; GPR151 ag: inactive

Results for CCCC(=O)N(c1ccc2oc(C)c(C(=O)OCC)c2c1)S(=O)(=O)c1ccc2ccccc2c1 ?
TEAD-YAP block: inactive; FBW7 activator: inactive; MITF inh: inactive; GPR151 ag: inactive

What do the screens show for `N#C/C(=C\c1cccc(Cl)c1Cl)c1nn(CCO)c(N)c1C#N`?
TEAD-YAP block: 49.1; FBW7 activator: inactive; MITF inh: inactive; GPR151 ag: inactive

Results for Cc1cccc(NC(=O)Cn2c(C)cc(=O)c3ccccc32)c1 ?
TEAD-YAP block: 41; FBW7 activator: inactive; MITF inh: inactive; GPR151 ag: inactive

How did COc1cccc2sc(N3CCOCC3)nc12 do in these assays?
TEAD-YAP block: inactive; FBW7 activator: 2.0; MITF inh: inactive; GPR151 ag: inactive

What do the screens show for `COc1ccc(N2CC(C(=O)NCCc3ccccc3)CC2=O)cc1` (centres undefined)?
TEAD-YAP block: inactive; FBW7 activator: inactive; MITF inh: inactive; GPR151 ag: inactive

How did CCc1cc2c(=O)c(-c3ccc4c(c3)OCCCO4)coc2cc1OC(=O)c1ccco1 do in these assays?
TEAD-YAP block: 44.3; FBW7 activator: inactive; MITF inh: inactive; GPR151 ag: inactive

What do the screens show for `CC(C)OC(=O)c1cc(N)ccc1Cl`?
TEAD-YAP block: inactive; FBW7 activator: inactive; MITF inh: inactive; GPR151 ag: inactive

Results for c1ccc(-c2noc(-c3ccncc3)n2)nc1 ?
TEAD-YAP block: inactive; FBW7 activator: inactive; MITF inh: inactive; GPR151 ag: inactive

Results for CC(C)/C=C/CN1CCc2nnc(CNC(=O)C3CCC(=O)N3)n2CC1 (centres undefined) ?
TEAD-YAP block: inactive; FBW7 activator: inactive; MITF inh: inactive; GPR151 ag: inactive

Results for O=C(CCCCCN1C(=O)c2ccccc2C1=O)Nc1ccccc1 ?
TEAD-YAP block: inactive; FBW7 activator: inactive; MITF inh: inactive; GPR151 ag: inactive

Results for Cc1ccc(C2=CC(c3ccc(F)c(Br)c3)n3c(nc4ccccc43)N2)cc1 (centres undefined) ?
TEAD-YAP block: 52; FBW7 activator: inactive; MITF inh: inactive; GPR151 ag: inactive

What do the screens show for `Cc1ccccc1C=Nc1ccccc1C(N)=O`?
TEAD-YAP block: 49; FBW7 activator: inactive; MITF inh: inactive; GPR151 ag: inactive

How did CCOc1ccccc1C1C(C#N)=C(SCC(=O)OC)NC(=O)C1C#N (centres undefined) do in these assays?
TEAD-YAP block: inactive; FBW7 activator: inactive; MITF inh: inactive; GPR151 ag: inactive

How did COc1ccc2nc(NC(=O)c3cccs3)sc2c1 do in these assays?
TEAD-YAP block: 44; FBW7 activator: inactive; MITF inh: inactive; GPR151 ag: inactive

Results for N#C/C(=C\c1ccc(O)c(O)c1)c1nc(-c2ccc3c(c2)OCO3)cs1 ?
TEAD-YAP block: inactive; FBW7 activator: inactive; MITF inh: 58; GPR151 ag: inactive

What do the screens show for `O=C(O[C@@H]1Cc2c(O)cc(O)cc2O[C@@H]1c1cc(O)c(O)c(O)c1)c1cc(O)c(O)c(O)c1`?
TEAD-YAP block: inactive; FBW7 activator: inactive; MITF inh: 77; GPR151 ag: inactive

Results for CCOc1ccccc1CNC(=O)Cc1cccs1 ?
TEAD-YAP block: inactive; FBW7 activator: inactive; MITF inh: inactive; GPR151 ag: inactive

What do the screens show for `COc1ccc(-c2nc(CCn3c(C)nc4ccccc43)no2)cc1`?
TEAD-YAP block: 38.3; FBW7 activator: inactive; MITF inh: inactive; GPR151 ag: inactive

How did O=c1c2ccccc2[nH]c(=S)n1Cc1ccc(Cl)cc1 do in these assays?
TEAD-YAP block: inactive; FBW7 activator: inactive; MITF inh: inactive; GPR151 ag: inactive

Results for CS(=O)(=O)N(CC(=O)N1CCN(c2ccc(F)cc2)CC1)Cc1ccc(Cl)cc1 ?
TEAD-YAP block: inactive; FBW7 activator: inactive; MITF inh: inactive; GPR151 ag: inactive
